Inconclusive results are not listed. The source made the active and inactive calls.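 The calls were made as follows, unless noted: active = compounds killing one labelled cell type while sparing the other, by normalised counts and ratio limits, not self-fluorescent; inactive = the rest.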
Experiments:
[1] = differential killing of epithelial or mesenchymal cells, primary screen, imaging, PC-3E GFP, TEM4-18 mCherry, co-culture (AID 1345086); conditions: imaging cell counts, at 1 µM; for red/green cell ratio (normalised): actives lie on both sides, counts scaled to control wells, 1 = unselective;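 as to all read-outs here: cells exposed to compound for 72 h before imaging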;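 as to red/green cell ratio (normalised): normalised mesenchymal count divided by normalised epithelial count so high means epithelial killing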
[2] = tested on: Aerobactin synthetase IucA (Klebsiella pneumoniae); assay: IucA aerobactin synthetase inhibitors, biochemical, Tocris library, absorbance (AID 1345561; call rule not given here;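 also: 100% = enzyme without compound and 0% = no enzyme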); conditions: purified IucA enzyme assay, absorbance (OD) read-out; stronger effect = lower value;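 tested at 8 µM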
[3] = growth inhibition of DIPG glioma cells, dose response, cell-based, SU-DIPG-XVII, MIPE5.0, CellTiter-Glo, qHTS (AID 1347060; cut-off not given, nearly all actives have AC50 up to about 26 µM); conditions: SU-DIPG-XVII viability, CellTiter-Glo ATP luminescence
[4] = growth inhibition of DIPG glioma cells, dose response, cell-based, SU-DIPG-XIII, MIPE4.0, CellTiter-Glo, qHTS (AID 1347061; cut-off not given, nearly all actives have AC50 up to about 37 µM;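 also: cells exposed to compound for 48 hours before readout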); conditions: SU-DIPG-XIII viability, CellTiter-Glo ATP luminescence
[5] = growth inhibition of DIPG glioma cells, dose response, cell-based, JHH-DIPG-1, MIPE4.0, CellTiter-Glo, qHTS (AID 1347062; cut-off not given, nearly all actives have AC50 up to about 27 µM); conditions: JHH-DIPG-1 viability, CellTiter-Glo ATP luminescence
[6] = growth inhibition of DIPG glioma cells, dose response, cell-based, SU-DIPG-XIII, MIPE5.0, CellTiter-Glo, qHTS (AID 1347064; cut-off not given, nearly all actives have AC50 up to about 23 µM); conditions: SU-DIPG-XIII viability, CellTiter-Glo ATP luminescence
[7] = growth inhibition of DIPG glioma cells, dose response, cell-based, SU-DIPG-IV, MIPE4.0, CellTiter-Glo, qHTS (AID 1347063; cut-off not given, nearly all actives have AC50 up to about 30 µM;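 also: compound exposure lasted 48 hours before the viability readout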); conditions: SU-DIPG-IV viability, CellTiter-Glo ATP luminescence
[8] = measured here: epithelial PC-3E GFP cell survival
[9] = measured here: mesenchymal TEM4-18 mCherry cell survival

CC(C)(Oc1ccc(Cl)cc1)C(=O)O
red/green cell ratio (normalised) [1]: 0.77 (inactive) | normalised cell number [1, 8]: 1.11 | normalised cell number [1, 9]: 0.86 | remaining activity [2]: 92.9% (inactive)

O=C(O)CN1C(=O)c2cccc3cccc(c23)C1=O
red/green cell ratio (normalised) [1]: 1.28 (inactive) | normalised cell number [1, 8]: 1 | normalised cell number [1, 9]: 1.28 | remaining activity [2]: 110% (inactive)

COc1ccc(CN(CCN(C)C)c2ccccn2)cc1
red/green cell ratio (normalised) [1]: 1.1 (inactive) | normalised cell number [1, 8]: 1.02 | normalised cell number [1, 9]: 1.12 | remaining activity [2]: 118% (inactive)

O=P(O)(O)C(O)(Cc1cccnc1)P(=O)(O)O
red/green cell ratio (normalised) [1]: 0.63 (inactive) | normalised cell number [1, 8]: 1.37 | normalised cell number [1, 9]: 0.87 | outcome [3]: inactive | outcome [4]: inactive | outcome [5]: inactive | outcome [6]: inactive

NNc1nncc2ccccc12
red/green cell ratio (normalised) [1]: 1.11 (inactive) | normalised cell number [1, 8]: 1.13 | normalised cell number [1, 9]: 1.26 | outcome [3]: inactive | outcome [4]: inactive | outcome [7]: inactive

Source: PubChem BioAssay
